NPR1 antag: human Npr1 receptor antagonism; Potency, µM (titrated, usually from 46.3 µM), for inactives: at the top dose activity change, negative = inhibition, most hits filed as inhibitors; 1.6% of 76,000 active; AID 1347048; HEK293 hNpr1 GloSensor cGMP, ANP-stimulated luminescence; calls by dose curve; note: % is set by controls: 0 for no effect and ±100 for the full control effect; nearly all actives have a fitted effect of over 60% in size
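Compound pre-incubated 30 min at room temperature on GloSensor-loaded HEK293 cells stably carrying hNpr1 and the pGS-40F cGMP biosensor. Stimulation uses hNppA at 0.1 nM final; luminescence is taken at baseline and 20 min post-agonist.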
3T3 cytotox: NIH 3T3 cell cytotoxicity; NIH 3T3 viability, CellTiter-Glo ATP luminescence, 48-72 h; Potency, µM (series often up to 96.7 µM), inactives show at the highest dose activity change, negative = cytotoxicity, hits mostly inhibitors; 4.3% of 94,000 active; AID 1345082; note: % is set by controls: 0 for no effect and ±100 for the full control effect; nearly all actives have a fitted effect of over 55% in size
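Cytotoxicity was measured by CellTiter-Glo ATP luminescence after 48 or 72 h compound exposure at 37 °C. Mouse NIH 3T3 fibroblasts were seeded at 400 cells/well and dosed by 23 nL pin transfer.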
FLuc inh-1: blocks purified firefly luciferase enzyme activity. P08659. purified P. pyralis luciferase, luminescence, biochemical. Potency, µM (titrated, usually from 115 µM), hits mostly inhibitors. 2.5% of 76,000 active; note: % is set by controls: 0 for no effect and ±100 for the full control effect; nearly all actives have a fitted effect of over 65% in size
Target sequence (P08659 whole entry, looked up): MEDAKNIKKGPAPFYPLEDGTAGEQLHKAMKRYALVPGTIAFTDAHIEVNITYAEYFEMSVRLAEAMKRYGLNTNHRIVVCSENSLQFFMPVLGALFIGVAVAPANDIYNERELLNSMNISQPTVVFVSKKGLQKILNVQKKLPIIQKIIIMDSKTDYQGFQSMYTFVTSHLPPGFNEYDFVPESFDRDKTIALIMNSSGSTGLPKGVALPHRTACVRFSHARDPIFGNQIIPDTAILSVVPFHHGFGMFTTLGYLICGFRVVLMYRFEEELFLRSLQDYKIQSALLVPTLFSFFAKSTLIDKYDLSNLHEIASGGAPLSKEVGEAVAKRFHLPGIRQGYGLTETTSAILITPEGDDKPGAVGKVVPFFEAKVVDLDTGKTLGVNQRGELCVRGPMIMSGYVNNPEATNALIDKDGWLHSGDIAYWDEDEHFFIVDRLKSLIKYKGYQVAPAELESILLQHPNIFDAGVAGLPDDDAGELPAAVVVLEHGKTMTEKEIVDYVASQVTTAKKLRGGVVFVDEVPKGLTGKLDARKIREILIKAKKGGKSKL
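Luminescence read by CCD imager after adding enzyme (10nM final) to wells holding compound, titrated in qHTS. Substrates 10uM each D-luciferin and ATP; buffer 50mM Tris acetate pH 7.5, 10mM Mg acetate, Tween-20, BSA.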
HEK293 tox: HEK 293 cell cytotoxicity | HEK 293 viability, ATP luminescence (CellTiter-Glo), 48-72 h | Potency, µM (top dose mostly 115 µM), for inactives: top-dose activity change, negative = cytotoxicity, most hits filed as inhibitors | 6.6% of 94,000 active | AID 1345083; note: % is set by controls: 0 for no effect and ±100 for the full control effect; nearly all actives have a fitted effect of over 60% in size
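Cells seeded first (HEK 293, 250 cells/well), then compound added by pintool. Incubation ran 48 or 72 hr at 37 degree Celsius. CellTiter-Glo was added and luminescence imaged after 10 min at room temperature.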
FLuc SDR -ATP: firefly luciferase binding stabilization, ATP absent; Potency, µM (highest dose often 32.7 µM), inactives show at the highest dose activation (signal gain), most hits filed as activators; Purified FLuc-C-HiBiT, Nano-Glo HiBiT luminescence, no ATP; 7.8% of 1,300 active; shares compounds with FLuc inh-1; note: nearly all actives have a fitted effect of over 55% in size
FLuc SDR ATP: stabilizes firefly luciferase with ATP present; shares compounds with FLuc inh-1; purified FLuc-C-HiBiT + ATP, HiBiT complementation luminescence; Potency, µM (doses to about 32.7 µM), without a hit: at the highest dose activation (gain of signal), actives largely listed as activators; 8.7% of 1,300 active; AID 1963319;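 note: signal reports ligand binding via conformational change of the enzyme rather than luciferase catalysis; % of control where 0% means no effect; nearly all actives have a fitted effect of over 55% in size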
FLuc inh-2: blocks firefly luciferase enzymatic activity | purified FLuc-C-HiBiT enzyme, luciferin luminescence | Potency, µM (doses to about 32.7 µM), for inactives: at the top dose activity change, negative = inhibition, hits mostly inhibitors | shares compounds with FLuc inh-1 | 42% of 1,300 active; note: % is set by controls: 0 for no effect and ±100 for the full control effect; nearly all actives have a fitted effect of over 70% in size
An asterisk follows results filed as active; i = inactive; ? = inconclusive; . = no result shown; [ ] = remark or other dose. Most compounds without a hit are left out; they make up all but 11% or so of the library. Unless noted, calls come from the whole dose curve; as a rule, active = well fitted curve in the direction sought with a large enough effect; inconclusive = small, poorly fitted or top-dose-only effect, or another doubt; inactive = no such curve, though single readings can be large; an effect the other way counts as inactive or inconclusive. Potency is the fitted concentration of half-maximal effect.

SMILES	NPR1 antag	3T3 cytotox	FLuc inh-1	HEK293 tox	FLuc SDR -ATP	FLuc SDR ATP	FLuc inh-2
Cc1ccc(C(=O)N2CCN(C(=O)c3nc4cccnc4n(CC(C)C)c3=O)CC2)cc1	.	4%	.	i	.	.	.
COc1ccc(-c2nc(C)nc3c2CN(C(=O)Cc2cccc(Cl)c2)CC3)cc1	.	-17%	.	-24%	.	.	.
CC(C)(Oc1ccc(-c2nc3cc(Cl)ccc3s2)cc1)C(=O)O	.	.	.	.	?	?	8.8µM*
COc1ccc(CCNC(=O)c2ccc3nnc(C4CC4)n3c2)cc1	.	?	.	1%[172 µM]	.	.	.
COc1ccc(NC(=O)O[C@@H]2CO[C@H]3[C@@H]2OC[C@@H]3NS(=O)(=O)c2ccc3ccccc3c2)cc1	-4%	?	?	?	.	.	.
CC(=O)NC1(C)CCN(Cc2cccc(-c3ccccc3)c2)C1 (stereo not given)	1%[70.6 µM]	-26%[138 µM]	i	?	.	.	.
NCc1cccc(-c2cccnc2)c1	.	-13%[174 µM]	.	-23%[230 µM]	.	.	.
O=C(CCCc1ccccc1)N1CCC[C@H]1c1nc(-c2ccccc2Cl)no1	-4%	?	i	?	.	.	.
O=C(c1[nH]ncc1Cl)N1CCOC(Cc2cccc(C(F)(F)F)c2)C1 (stereo not given)	-3%	-29%	13µM*	?	13%	12%	-15%
O=C(NCc1cccnc1)c1nc2cccnc2n(C2CC2)c1=O	.	-8%[138 µM]	.	1%[172 µM]	.	.	.
Cc1ccc(C2=NC(c3ccccc3)=Nc3ccc(Cl)cc3N2)cc1	.	.	.	.	13%	10%	-9%
COc1ccc(CNC(=O)C2CCN(C(=O)c3nnn4c3COC(c3ccc(C)cc3)C4)CC2)cc1 (stereo not given)	4%	i	i	1%	.	.	.
O=C(c1ccn[nH]1)N1CCC(c2nc(CCOc3ccc(F)cc3)no2)C1 (stereo not given)	0%	-26%	i	-30%	.	.	.
COc1cccc(C(=O)N2CCC(C(=O)N3CCC4(CC3)CC(=O)Nc3ccccc3O4)C2)c1 (stereo not given)	.	-14%	.	-21%	.	.	.
CCc1cccc(NC(=O)c2ccc3c(c2)N(CC)C2CCCCN2C3=O)c1 (stereo not given)	0%	?	i	?	.	.	.
COc1ccc(N2CCN(C(=O)c3noc(-c4ccc(C)cc4)n3)CC2)cc1	-21%	?	14µM*	?	23%	15%	?
O=C(Nc1nc2c(F)cc(F)cc2s1)c1ccc2c(c1)OCCO2	.	.	.	.	17%	15%	1.8µM*
COCCn1c(=O)c(C(=O)N2CCN(C(=O)c3ccc(F)cc3)CC2)nc2cccnc21	.	0%	.	2%	.	.	.
CCOCCNC(=O)C1(c2ccc(Cl)cc2)CCOCC1	.	-4%[138 µM]	.	0%[172 µM]	.	.	.
O=C(CCc1ccccc1)N1CCC2(CC1)CC(CO)N(C(=O)c1ccccc1)C2 (stereo not given)	.	-11%	.	0%	.	.	.
CCCn1cc(-c2ccncc2)cc1C(=O)NC(C)c1ccc(OC)cc1 (stereo not given)	-2%	?	i	?	.	.	.
COc1ccc2[nH]c3c(c2c1)CCNC31CCN(C2CCCC2)CC1	-6%	?	i	?	.	.	.
CC(=O)N1CCN(C(=O)c2cc(-c3ccccc3C(F)(F)F)nc3c2cnn3C)CC1	.	-14%	.	1%	.	.	.
Cc1cn2nc(C(=O)NCc3ccccc3C)cc2c(N(C)Cc2ccccc2)n1	0%	?	i	?	.	.	.
Cc1ccc(NC(=O)Cn2c(-c3ccc(F)cc3)nc(C)c(CCO)c2=O)cc1Cl	-4%	?	i	?	.	.	.
SMILES	NPR1 antag	3T3 cytotox	FLuc inh-1	HEK293 tox	FLuc SDR -ATP	FLuc SDR ATP	FLuc inh-2
CN(CCO)c1ccc(-c2nc(CCCc3ccccc3)no2)cn1	0%	-29%	6.3µM*	?	15%	14%	?
Cc1ccc(-c2cc3c(=O)n(CCNC(=O)Cc4ccsc4)ccn3n2)c(C)c1	0%	?	8.9µM*	?	?	?	6.2µM*
COCC1CN(Cc2ccc(Cl)c(F)c2)CC12CCNCC2 (stereo not given)	-4%	?	i	?	.	.	.
O=C(c1nc2cccnc2n(Cc2ccccc2)c1=O)N1CCOCC1	.	1%	.	5%	.	.	.
CCOc1cccc2c1OC[C@@H]1CN(CC)C(=O)CCN(C(=O)c3cccc(OC)c3)[C@H]21	.	-29%	.	?	.	.	.
COc1ccc(CNC(=O)c2ccc3c(c2)N=C(C)c2c(C)ccc(C)c2S3)cc1	-16%	?	i	10µM*	13%	8%	2%
COc1ccc(NC(=O)N[C@H]2CO[C@H]3[C@@H]2OC[C@H]3OC(=O)Nc2cccc(C(C)=O)c2)cc1	-13%	-24%	i	-20%	.	.	.
CC(C)CNC(=O)c1cc(-c2cccc(C(F)(F)F)c2)nc2c1cnn2C	.	-9%	.	-6%	.	.	.
CC1=C(C(=O)N(C)C)C(c2ccc(Cl)cc2)N2C(CC(=O)NCC3CCCO3)=CSC2=N1 (stereo not given)	-2%	-9%	i	-11%	.	.	.
COc1cccc(-c2ccc(CN)cc2)c1	.	?	.	-29%[172 µM]	.	.	.
Cc1cc2c(-c3ccccc3)nc(-c3c(C)noc3C)cc2[nH]1	5%[70.6 µM]	?	i	?	.	.	.
Cc1nccn1CCN(C)c1ccc(-c2nc(COc3ccccc3)no2)cn1	?	?	13µM*	?	20%	18%	9.9µM*
Fc1ccc(Nc2nc(-c3ccccc3)no2)cc1	?	?	3.2µM*	?	22%	18%	6.2µM*
O=C1NC2(CCN([S+](=O)([O-])c3cccc(C(F)(F)F)c3)CC2)Oc2ccccc21	?	?	i	?	.	.	.
c1ccc(Nc2cc3c(cn2)CN(Cc2ccsc2)CCN3)cc1	-25%[70.6 µM]	56µM*	10µM*	?	19%[49.3 µM]	15%[49.3 µM]	14µM*
O=C(COc1ccccc1[N+](=O)[O-])Nc1ccc(-c2nc3ccccc3s2)cc1	.	.	.	.	15%	10%	-6%
O=C(NCCc1ccc(F)cc1)C1CCCN(c2nc3ncccc3o2)C1 (stereo not given)	11%	?	i	-3%	.	.	.
Cc1ccc(CN2C(=O)OC(c3cccc(NC(=O)c4ccc(C)cc4)c3)C2C(=O)NCC(C)C)cc1 (stereo not given)	?	-24%	7.1µM*	?	13%	11µM*	?
CN1CC(=O)N(C2CCNC2)Cc2c1ncnc2N1CCCN(Cc2ccccc2)CC1 (stereo not given)	.	i	.	-7%	.	.	.

From PubChem BioAssay
